Compound activity: PubChem, National Center for Advancing Translational Sciences (NCATS)
An excerpt weighted towards active compounds, which were near 4% of everything screened.
D1 antagonist: blocks dopamine activation of the human D1 receptor | P21728 | HEK293 TREx D1 cells, calcium flux, dopamine EC80; active compounds read low | activity change, negative = inhibition, % at 10 µM | 3.2% of 360,000 active; in the data active means activity change below about -30%
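HEK293 T-REx cells expressing inducible, force-coupled D1 receptor; no-wash Ca dye, 30–90 min RT. Cmpd → 180 s read at 1 Hz → EC80 DA → 180 s read.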
D1 ag: human D1 receptor agonism; P21728; HEK293 T-REx D1 cells, calcium flux, agonist mode; activation, % at 2 µM; 1% of 360,000 active
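Tetracycline-induced HEK293 TREx D1 cells, force-coupled to calcium signalling, were dye-loaded with a no-wash calcium kit. Compound was pin-added after a 10 s baseline. Fluorescence was read kinetically at 1 cycle/s for 180 s, with calcium rises flagged as agonism.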
TRHR ag: TRH receptor (human) agonism; P34981; TRHR cells, calcium flux fluo-8, FDSS agonist mode; activation, % at 2 µM; 0.18% of 360,000 active
Target sequence (P34981 whole entry, looked up): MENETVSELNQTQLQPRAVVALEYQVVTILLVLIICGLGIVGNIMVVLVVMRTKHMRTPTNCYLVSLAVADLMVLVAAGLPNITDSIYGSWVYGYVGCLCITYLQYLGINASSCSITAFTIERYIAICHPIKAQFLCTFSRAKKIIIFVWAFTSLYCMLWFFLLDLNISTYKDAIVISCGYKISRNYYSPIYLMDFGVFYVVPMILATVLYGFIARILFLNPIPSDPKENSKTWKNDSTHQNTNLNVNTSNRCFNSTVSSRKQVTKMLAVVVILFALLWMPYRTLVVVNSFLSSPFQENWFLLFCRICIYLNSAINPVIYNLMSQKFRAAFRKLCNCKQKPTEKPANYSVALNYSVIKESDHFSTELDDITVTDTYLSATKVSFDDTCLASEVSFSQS
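Fluo-8-loaded TRHR cells; 10 s baseline, compound added, kinetic Ca2+ fluorescence read 1/s, agonist mode.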
D1 potentiator: human D1 dopamine receptor positive modulation | 0.036% of 360,000 active | AID 504651 | HEK293 TREx D1 cells, calcium flux, dopamine EC20 potentiation | potentiation, % at 10 µM; in the data active means potentiation above about 30%
GRP78 ERSR act: inducers of ER stress response in human glioma cells; U87-MG GRP78 promoter luciferase reporter, 16 h; Potency, µM, usual class: activators; 0.02% of 420,000 active; active means well fitted activation curve with a large enough effect; inconclusive means small, poorly fitted or top-dose-only effect; inactive means no such curve, though single readings can be large or run the other way; further: series mostly up to about 76 µM; nearly all actives have a fitted effect of over 35% in size
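ERSR induction read as luciferase luminescence (Bright-Glo, 10 min at room temperature) in stably transfected human U87-MG glioma cells exposed to compounds for 16 h, using GRP78 as sensor.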
TRHR PAM: TRH receptor (human) allosteric enhancement; P34981; TRHR cells, fluo-8 calcium fluorescence, EC20 TRH enhancement; enhancement, % at 2 µM; 0.66% of 360,000 active; AID 493056; in the data active means enhancement above about 30%
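Enhancer read-out: after compound pinning and an initial kinetic agonist-mode read, an EC20 of TRH (10 nM final) was injected and fluo-8 calcium signal (Ex 480/Em 530) followed at 1 s/cycle for 100 cycles in TRHR-expressing cells.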
Hits are given with their value; i = inactive; ? = inconclusive; nt = not tested or not shown. Unless noted, no stated cut-off is given here; in the data, active means activation above about 30%; inactive means the rest.

SMILES	D1 antagonist	D1 ag	TRHR ag	D1 potentiator	GRP78 ERSR act	TRHR PAM
Cc1ccc(C(=O)OCc2cc3ccccc3[nH]c2=O)cc1	i	i	i	i	i	38
COc1ccc2[nH]c3c(N4CCc5ccccc5C4)ncnc3c2c1	-32	i	i	i	i	i
O=C1c2ccccc2NC(c2ccc(-c3ccccc3F)o2)N1O (stereo unspecified)	nt	i	i	i	i	36.1
CC(C)(O)C#Cc1ccc(CN2CCN(CCc3ccccc3)C(CCO)C2)s1 (stereo unspecified)	-37	i	i	i	i	i
O=C(Cn1c(C(=O)NCC2CCCO2)cc2sccc21)c1ccccc1 (stereo unspecified)	-50	i	i	i	i	i
Cc1ccccc1-c1noc(-c2ccccc2C(=O)NCC2CCCO2)n1 (stereo unspecified)	-30	i	i	i	i	i
COc1ccc(C(=O)NC2CC2)cc1OC1CCN(Cc2cc(C)cc(C)c2)CC1	-50.7	i	i	i	i	i
CCCC(=O)Nc1cc(C(=O)N(C)CC(OC)OC)ccc1S(=O)(=O)c1ccc(C)cc1	i	i	i	i	i	i
COc1ccccc1C(=O)OCn1nnc2ccccc2c1=O	i	i	i	i	i	i
OC(COc1ccccc1F)CN1CCC(Cc2ccccc2)CC1 (stereo unspecified)	-42	i	i	i	i	i
C#CC(C)OC(=O)c1nnc2c3ccccc3n(COC)c2n1 (stereo unspecified)	nt	nt	nt	nt	i	nt
CN1[C@@H]2CCC[C@@H]1CC(NC(=O)c1nn(C)c3ccccc13)C2 (stereo partly specified)	nt	nt	nt	nt	i	nt
Cc1ccc(NC(=O)C2CCN(S(=O)(=O)c3c(C)noc3/C=C/c3ccco3)CC2)cc1C	i	i	i	i	i	i
CC(C)(C)NC(=O)NC(=O)CSc1ncccn1	-35.2	i	i	i	i	i
Fc1ccc(CNc2nc(-c3ccco3)cc(C(F)(F)F)n2)cc1	i	i	i	i	i	38.3
O=c1[nH]cnc2c1ncn2[C@H]1C[C@H](O)[C@@H](CO)O1	nt	nt	nt	nt	i	nt
COC(=O)c1sc(C(C)(C)C)cc1CSc1ccccc1	i	i	i	i	i	i
COc1cccc(CNC(=O)c2ccc(C)c(NC3=NC4CS(=O)(=O)CC4S3)c2)c1 (stereo unspecified)	-32	i	i	i	i	i
Cc1ccc(NC(=O)CSc2nnc(-c3ccccc3)n2C)cc1	nt	nt	nt	nt	i	nt
Cc1c(C)c(C)c(/C=C/c2ccnc3ccccc23)c(C)c1C	nt	nt	nt	nt	i	nt
COc1ccc(NC(=O)C2CC(=O)N(CCc3ccc(Cl)cc3)C2)cc1 (stereo unspecified)	i	i	i	i	i	i
COc1ccc(CCNC(=O)CSc2nc3ncccc3[nH]2)c(OC)c1	i	i	i	i	?	i
CN(C)S(=O)(=O)c1ccc2c(c1)/C(=C/c1cc3c([nH]1)CCCC3)C(=O)N2	i	171	69	i	i	i
CCC(Sc1nc2n[nH]c(C)c2c(=N)n1-c1cccc(Cl)c1C)C(=O)N(CC)CC (stereo unspecified)	-41	i	i	i	i	i
COc1ccc([C@H]2CC(=O)C=C(c3cc4ccccc4s3)C2)cc1OC	-48	i	i	i	i	i
SMILES	D1 antagonist	D1 ag	TRHR ag	D1 potentiator	GRP78 ERSR act	TRHR PAM
C=C(C)C(O)/C=C/c1ccc(OC)cc1 (stereo unspecified)	nt	nt	nt	nt	i	nt
Cn1c(Cc2nc(-c3cnccn3)no2)nnc1SCC(=O)Nc1ccccc1	-87	i	i	i	i	i
COC(=O)c1ccc(NC(=O)Nc2ccc([N+](=O)[O-])cc2)cc1	-43	36	i	i	i	i
O=C(C(=O)N1CCCCC1)c1c(-c2ccccc2)[nH]c2ccccc12	i	i	i	i	i	i
COc1ccc(NC(=O)c2nnn(Cc3ccccc3C)c2N)c(OC)c1	i	i	i	i	i	i
Cc1nnc(NC(=O)CCN2C(=O)C3CC=CCC3C2=O)s1 (stereo unspecified)	nt	nt	nt	nt	i	nt
COC(=O)Cc1ccc(NC(=O)c2ccc3c(c2)C(=O)N(CC2CCCO2)C3=O)cc1 (stereo unspecified)	i	i	i	i	i	i
COc1ccc(C2c3c(n(C)c4ccccc34)C(=O)N2CC(=O)Nc2c(C)cc(C)cc2C)cc1 (stereo unspecified)	i	i	i	i	i	i
COc1cccc(C2=NOC(C(=O)Nc3ccc4c(c3)OCO4)C2)c1 (stereo unspecified)	i	i	i	i	i	i
CC1CN(C(=O)C(C)N2CCN(c3cccc(Cl)c3)CC2)CC(C)O1 (stereo unspecified)	i	i	i	i	i	i
Cc1ccc(Nc2nc(-c3ccncc3)nc3ccccc23)cc1	i	i	i	i	i	i
CCOC(=O)c1ccc(CN(Cc2ccc(C)cc2)S(=O)(=O)c2ccc(NC(C)=O)cc2)cc1	i	i	i	i	i	i
Cc1cccc(NC(=O)CN2C(=O)C3(SCC(=O)N3c3ccccc3)c3ccccc32)c1 (stereo unspecified)	-36	i	i	i	i	i
O=C(NCCc1ccccc1)C1CCN(C2CCN(Cc3ccco3)CC2)CC1	-34.8	i	i	i	i	i
COC(=O)Cc1nnc(NC(=O)c2ccccc2)s1	i	i	i	i	i	i
CC(CC(=O)O)CC(=O)Nc1ccccc1C(=O)O (stereo unspecified)	-30	i	i	i	i	i
CC(OC(=O)c1ccc(NC(=O)CC#N)cc1)C(=O)NC(=O)NC1CCCCC1 (stereo unspecified)	-32	i	i	i	i	i
O=C(CSc1nnc(CNC(=O)c2c(F)cccc2F)o1)NCCc1ccccc1	i	i	i	i	i	i
CCOC(=O)Cc1csc(NC(=O)C(C)c2ccc([N+](=O)[O-])cc2)n1 (stereo unspecified)	-38	58	i	i	i	i
O=C(CNCCc1ccc(Cl)cc1)Nc1ccc(C(=O)N2CCCCC2)cc1	i	33.9	i	i	i	i
COc1ccc(Nc2nc(N3CCCC3)nc(N3CCOCC3)n2)cc1	nt	nt	nt	nt	i	nt
COc1ccc(NC(=O)CSc2nnc(-c3nonc3NC(C)=O)n2-c2ccccc2)cc1	-46	i	i	i	i	i
OCCNc1nc(NCCC2=CCCCC2)nc(N2CCOCC2)n1	-54	i	i	i	i	i
Cc1ncc2c(c1CNC(=O)c1cncs1)CCN(C(=O)c1ccc(C(F)(F)F)cc1)C2	nt	nt	nt	nt	i	nt
CC(=O)N(/N=C1\Sc2ccccc2C1=O)c1ccccc1	-44	i	i	i	i	i
CC(=O)Nc1ccc(NS(=O)(=O)c2c(C)nc3sccn3c2=O)cc1	i	i	i	i	i	i
